The entries come from a sample that favours hits as a whole.
NOMO-1 viab – STK33 inhibitor candidate reducing NOMO-1 cell viability. NOMO-1 AML viability, CellTiter-Glo luminescence, 72 h. inhibition, % (concentration not given with the values). actives 7.5% (n = 37,000); in the data active means inhibition above about 80%; inconclusive means no clear call, values can overlap the other calls
PD-1 reverse act – activators reversing PD-1 mediated T-cell inhibition; primary human CD4 T cells, PD-L1 beads, CellTiter-Glo 96 h; activation, % (concentration not given with the values); 29,000 tested, under 10 active; call rule not given here
ROS inducer – inducers of reactive oxygen species in cancer cells. U2OS ROS induction, H2DCF-DA fluorescence. ROS induction (% of piperlongumine), % at 10 µM. actives 2% (n = 46,000); in the data active means ROS induction above about 79%, passing the limit was not always enough; inconclusive means no clear call, values can overlap the other calls
YB-1 expr inh – YB-1 expression inhibition | U2OS, qRT-PCR YB-1 vs CDIP delta delta Cp, 16 h; active compounds read high; zero = DMSO, each unit about twofold | delta delta Cp (YB-1 minus CDIP) (test concentration not listed) | actives 0.37% (n = 30,000) | AID 434959;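 active means delta delta Cp rounded down to an integer at or above 3, about 3 SD of DMSO wells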;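 further: higher means less YB-1 transcript or more CDIP transcript relative to DMSO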
Each line names hits and unclear results; the compound was inactive in the other large screens.

C[C@H]1CN([C@@H](C)CO)C(=O)c2cc(NS(=O)(=O)c3ccc(F)cc3)ccc2O[C@@H]1CN(C)Cc1ccc(-c2ccccc2)cc1	NOMO-1 viab 100
Cc1ccc2nc(-c3ccc(NC(=O)CS(=O)(=O)Cc4ccccc4)cc3)sc2c1	none (no result: YB-1 expr inh)
COc1cc(NC(=O)COc2ccc3ccccc3c2Br)c(OC)cc1Cl	NOMO-1 viab 126 (no result: YB-1 expr inh)
Cc1ccc(S(=O)(=O)NCCC(=O)N2CCOCCOCCOCC2)cc1	none (no result: NOMO-1 viab, PD-1 reverse act, YB-1 expr inh)
COC(=O)N(C)c1ccc(C(O)(C(F)(F)F)C(F)(F)F)cc1	none (no result: NOMO-1 viab, PD-1 reverse act, YB-1 expr inh)
Cc1onc(-c2c(Cl)cccc2Cl)c1NC(=O)N1CCCC1=O	none
Cc1ccc(S(=O)(=O)NC2c3cccc4cccc(c34)C2Sc2nnnn2-c2ccccc2)cc1 (configuration not stated)	none (no result: YB-1 expr inh)
Cc1sc(NC(=O)Cn2nc(C(F)(F)F)cc2C)c(C(N)=O)c1C	NOMO-1 viab 118.2
Cc1cc(C(=O)Nc2cccc3c2O[C@H](CN(C)Cc2ccc(-c4ccccc4)cc2)[C@@H](C)CN([C@@H](C)CO)C3=O)n(C)n1	NOMO-1 viab inconclusive, ROS inducer 214
CCOc1ccc2c3c(c(=O)oc2c1C)CCC3	none (no result: NOMO-1 viab, PD-1 reverse act, YB-1 expr inh)
CCOC(=O)c1ccc(NC(=O)C2C(=O)N(C)C3(C)CC2c2ccccc2O3)cc1 (configuration not stated)	none (no result: NOMO-1 viab, PD-1 reverse act, YB-1 expr inh)
COc1ccc(/C=C/C(=O)CC(=O)/C=C/c2cccc(O)c2OC)cc1O	NOMO-1 viab 114.7, ROS inducer 98.2 (no result: PD-1 reverse act)
CC(C(=O)Oc1cccc2cccnc12)N1C(=O)c2ccccc2C1=O (configuration not stated)	NOMO-1 viab 127 (no result: YB-1 expr inh)
COc1ccc(NC(=O)Cc2nc(-c3ccc([N+](=O)[O-])cc3)cs2)cc1	ROS inducer 94 (no result: YB-1 expr inh)
COC(=O)COc1cccc(NC(=O)c2ccc(Br)cc2)c1	NOMO-1 viab 119 (no result: YB-1 expr inh)
CCOc1ccc(NC(=O)CSc2nc3sc(C)c(C)c3c(=O)n2-c2ccc(C)cc2)cc1	none (no result: YB-1 expr inh)
CNc1cc2ncnc(Nc3cccc(Br)c3)c2cc1N	NOMO-1 viab 96.6, ROS inducer inconclusive
N#Cc1ccc(/C=N/NC(=O)c2ccccn2)cc1	none (no result: NOMO-1 viab, PD-1 reverse act)
COC(=O)C[C@H]1C(C)(C)[C@H](OC(C)=O)[C@]2(O)CC3=C4CC(=O)O[C@@H](c5ccoc5)[C@]4(C)CCC3[C@@]1(C)C2=O (some centres not stated)	YB-1 expr inh 8
N=C1SCC(=O)N1c1nccs1	none
COc1ccc(CN(C)C[C@@H]2Oc3c(NC(=O)Nc4ccc(OC)cc4)cccc3C(=O)N([C@@H](C)CO)C[C@H]2C)cc1	NOMO-1 viab 93.2
CC(C)c1cc(NC(C)c2ccccc2)n2c(nc3ccccc32)c1C#N (configuration not stated)	ROS inducer 257.2 (no result: NOMO-1 viab, PD-1 reverse act, YB-1 expr inh)
C[C@H](CO)N1C[C@H](C)[C@H](CN(C)S(=O)(=O)c2ccc(F)cc2)Oc2ccc(NC(=O)CCC(F)(F)F)cc2CC1=O	NOMO-1 viab 125.7
Fc1cnc(Nc2cccc(Br)c2)nc1Nc1cccc(Br)c1	none (no result: NOMO-1 viab, PD-1 reverse act, YB-1 expr inh)
Cc1ccc(C(=O)COc2cccc(NC(=O)c3ccc(Br)cc3)c2)cc1C	none (no result: PD-1 reverse act, ROS inducer, YB-1 expr inh)
C[C@@H]1CN([C@@H](C)CO)C(=O)Cc2cc(NC(=O)Cn3cnnn3)ccc2O[C@@H]1CN(C)Cc1ccncc1	none (no result: PD-1 reverse act)
C[C@H]1CN([C@@H](C)CO)C(=O)c2cccc(NC(=O)Nc3ccc(F)cc3)c2O[C@@H]1CN(C)Cc1ccccc1	NOMO-1 viab 101 (no result: PD-1 reverse act)
O=C(CN1C(=O)CSc2ccc(C(F)(F)F)cc21)Nc1cccc(C(F)(F)F)c1	none (no result: NOMO-1 viab, PD-1 reverse act, YB-1 expr inh)
COCCOC(=O)N1C(=O)[C@@]2(c3ccccc31)[C@H](C(=O)N1CCc3cc(OC)c(OC)cc3C1)[C@H]1C(=O)O[C@H](c3ccccc3)[C@H](c3ccccc3)N1[C@@H]2c1ccc(O)cc1	ROS inducer 185 (no result: NOMO-1 viab, PD-1 reverse act)
COC(CCc1ccc(O)c(O)c1)CC(=O)CCc1ccc(O)c(O)c1 (configuration not stated)	none (no result: NOMO-1 viab, PD-1 reverse act)
N#CCSc1nc2nccnc2c(=O)n1CCc1ccccc1	none (no result: NOMO-1 viab, PD-1 reverse act, YB-1 expr inh)
CC(C)CN(CC(C)C)C(=O)COc1ccc(C(C)(C)C)cc1	none (no result: NOMO-1 viab, PD-1 reverse act, YB-1 expr inh)
COc1ccc(C(O)CNC(=O)/C=C/c2ccccc2)cc1 (configuration not stated)	NOMO-1 viab 112.4
C[C@H]1CN([C@@H](C)CO)C(=O)Cc2cc(NS(=O)(=O)c3ccccc3)ccc2O[C@H]1CN(C)Cc1ccc(Oc2ccccc2)cc1	none (no result: PD-1 reverse act)
C[C@H]1CN([C@@H](C)CO)C(=O)c2cccc(NS(=O)(=O)c3ccccc3)c2O[C@@H]1CN(C)Cc1ccc(C(=O)Nc2ccccc2N)cc1	NOMO-1 viab inconclusive
CCc1ccccc1NC(=O)CSc1nc2ccccc2c(=O)n1-c1ccccc1Cl	none (no result: YB-1 expr inh)
COC(=O)c1ccccc1NC(=O)C(C)Oc1ccc2c(C)cc(=O)oc2c1 (configuration not stated)	NOMO-1 viab 89.4 (no result: PD-1 reverse act, ROS inducer, YB-1 expr inh)
COC(=O)c1ccc([C@H]2C(C#N)=C(N)C(C#N)(C#N)C3=CCC(C(C)(C)C)C[C@@H]32)cc1 (some centres not stated)	NOMO-1 viab 115.6, ROS inducer 225.9
COc1ccc(C(=O)C(C)Oc2cccc(NC(=O)c3cccc([N+](=O)[O-])c3)c2)cc1 (configuration not stated)	none (no result: PD-1 reverse act, ROS inducer, YB-1 expr inh)
C[C@H](CO)N1C[C@H](C)[C@H](CN(C)Cc2ccc(Cl)c(Cl)c2)Oc2ccc(NC(=O)Nc3ccc(F)cc3)cc2CC1=O	none
C[C@@H]1CN([C@H](C)CO)C(=O)Cc2cc(NS(=O)(=O)c3cccs3)ccc2O[C@H]1CN(C)Cc1ccccc1	none (no result: PD-1 reverse act)
COC(=O)C[C@H]1C(C)(C)C(=O)[C@@H]2C[C@@]3(O)C4=CC(=O)O[C@@H](c5ccoc5)[C@]4(C)CCC3[C@@]1(C)C2=O (some centres not stated)	NOMO-1 viab 104 (no result: PD-1 reverse act)
C[C@@H]1CN([C@@H](C)CO)C(=O)Cc2cc(NC(=O)Nc3ccccc3)ccc2O[C@@H]1CN(C)Cc1ccc(Cl)c(Cl)c1	NOMO-1 viab 103
C[C@H]1CN([C@@H](C)CO)C(=O)Cc2cc(NC(=O)Nc3ccc4c(c3)OCO4)ccc2O[C@H]1CN(C)Cc1ccc(Cl)c(Cl)c1	NOMO-1 viab 113
C[C@@H]1CN([C@@H](C)CO)C(=O)c2cccc(NC(=O)Nc3ccc(F)cc3)c2O[C@H]1CN(C)Cc1ccccc1	NOMO-1 viab 102
COc1ccc(C(=O)CSc2nnc(-c3ccc(Cl)cc3)n2-c2ccc(OC)cc2)cc1	none (no result: PD-1 reverse act, ROS inducer, YB-1 expr inh)
COc1ccc(S(=O)(=O)Nc2cccc3c2O[C@H](CN(C)Cc2ccc(Cl)c(Cl)c2)[C@@H](C)CN([C@H](C)CO)C3=O)cc1	none (no result: PD-1 reverse act)
C[C@@H]1CCCCO[C@@H](CN(C)CC2CCCCC2)[C@@H](C)CN([C@H](C)CO)C(=O)c2cc(NC(=O)Nc3ccc(C(F)(F)F)cc3)ccc2O1	NOMO-1 viab 117
C[C@@H]1CN([C@H](C)CO)C(=O)Cc2cc(NC(=O)Cc3cn(C)c4ccccc34)ccc2O[C@@H]1CN(C)Cc1ccccc1	NOMO-1 viab 107, ROS inducer inconclusive
C[C@@H]1CN([C@H](C)CO)C(=O)Cc2cc(NC(=O)Nc3ccccc3)ccc2O[C@H]1CN(C)CC1CCCCC1	NOMO-1 viab inconclusive
CC(C)(C)c1ccc(OCc2nnc(Sc3ccc([N+](=O)[O-])cn3)n2-c2ccccc2)cc1	NOMO-1 viab 108.9 (no result: YB-1 expr inh)
c1ccc(-c2nn3c(-c4ccccc4)nnc3c3ccccc23)cc1	none (no result: NOMO-1 viab, PD-1 reverse act, YB-1 expr inh)
COc1ccc(NC(=O)Nc2ccc3c(c2)C(=O)N([C@@H](C)CO)C[C@H](C)[C@H](CN(C)Cc2ccc(C(=O)Nc4ccccc4N)cc2)O3)cc1	none
C=C1C(=O)O[C@H]2[C@H]1[C@@H](OC(=O)/C(C)=C/C)C(OC(C)=O)/C(C(=O)OC)=C\CC[C@@]1(C)O[C@H]21 (some centres not stated)	NOMO-1 viab 119.0
COc1ccc(C)cc1NC(=O)c1ccc(OCC(=O)Nc2cccc(C(F)(F)F)c2)cc1	none (no result: PD-1 reverse act, ROS inducer, YB-1 expr inh)

Compound activity deposited in PubChem BioAssay by Broad Institute.
